# Source: PubChem BioAssay (several laboratories)
# TLR9-MyD88 block: blocks human TLR9 binding to MyD88; CHO BLA complementation TLR9-MyD88, CCF4 FRET ratio; inhibition, % at 4.98 µM; 0.21% of 340,000 active; AID 504734;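 active = inhibition above the mean over all tested compounds plus 3 SD, cut at about 21% in these data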;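 also: 0% = DMSO only wells and 100% = clavulanate BLA inhibitor control wells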
# HSF1 inhib: HSF1 inhibition. activity change, negative = inhibition, % at 7.5 µM (by protocol). NIH3T3-HGL HSE-luciferase, MG132-induced, luminescence 8 h; hits give low values. 0.77% of 300,000 active;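 active = more than half of replicate wells show activity change below -50%, luminescence cut by over half; inconclusive = some wells, but at most half, below -50%; inactive = no replicate well below -50%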;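 also: luciferase reports HSF-1 transcriptional activity via heat shock element; 0% = median of DMSO wells and -100% = zero luminescence signal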
# HSF1 activator: increases HSF-1 driven luciferase reporter signal; NIH3T3-HGL HSF-1 luciferase reporter, MG132, 8 h; 100% = twice DMSO control signal; 1.7% of 300,000 active; activation, % at 9 µM;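 active = mean replicate activation of at least 50% with a set share of replicates each reaching 50%; inconclusive = only one of those two conditions met; inactive = mean below 50% and too few replicates reaching it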;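 also: 0% = median of the neutral control wells and 100% = twice that signal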
# TLR4 MyD88 comp: blocks binding of human TLR4 to MyD88. HeLa CL3-4 TLR4/MyD88 BLA complementation, FRET ratio. inhibition, % at 8.4 µM. 0.18% of 200,000 active; in the data active = inhibition above about 25%;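 also: 0% = vehicle and 100% = reference inhibitor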
# NOD2-RIPK2 inh: inhibitors of human NOD2-RIPK2 interaction. 0.38% of 360,000 active. CHO BLA complementation NOD2-RIPK2, CCF4 ratio. O43353. inhibition, % at 4.98 µM; in the data active = inhibition above about 21%;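 also: 0% = vehicle only and 100% = reference blocker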
# Target sequence (O43353 whole entry, looked up): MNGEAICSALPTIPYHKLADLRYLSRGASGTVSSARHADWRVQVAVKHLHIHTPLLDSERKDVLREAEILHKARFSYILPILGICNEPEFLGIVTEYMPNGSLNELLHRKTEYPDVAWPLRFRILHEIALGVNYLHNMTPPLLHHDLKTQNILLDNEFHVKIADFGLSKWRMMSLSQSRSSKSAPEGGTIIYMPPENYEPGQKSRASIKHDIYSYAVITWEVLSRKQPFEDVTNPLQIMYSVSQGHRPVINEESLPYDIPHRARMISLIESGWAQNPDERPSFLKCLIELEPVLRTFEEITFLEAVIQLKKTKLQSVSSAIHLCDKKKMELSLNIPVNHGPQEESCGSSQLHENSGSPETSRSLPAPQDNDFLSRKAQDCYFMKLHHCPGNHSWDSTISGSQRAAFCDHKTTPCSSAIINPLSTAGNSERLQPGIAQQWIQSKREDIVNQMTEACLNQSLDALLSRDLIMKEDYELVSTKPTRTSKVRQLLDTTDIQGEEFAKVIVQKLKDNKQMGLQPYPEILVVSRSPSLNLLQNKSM
# TLR9-MyD88 cf: TLR9-MyD88 interaction inhibition, confirmation; shares compounds with TLR9-MyD88 block; CHO TLR9/MyD88 BLA complementation, CCF4 FRET ratio; inhibition, % at 4.98 µM; 51% of 680 active; AID 540250;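 active = mean inhibition across three repeats above about 21% taken from the earlier screen, limit read from the data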;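 also: blue over green emission ratio reports constitutive TLR9 MyD88 association via BLA complementation; 0% = DMSO vehicle wells and 100% = clavulanate BLA inhibitor wells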
# BLA nonselective: counter-screen for TLR9-MyD88 inhibitors: non-selective beta-lactamase inhibitors. inhibition, % at 4.98 µM. shares compounds with TLR9-MyD88 block. CHO-BLA cells, CCF4 FRET ratio, BLA reporter. 7% of 680 active;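 active = mean inhibition above a 50% cutoff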;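 also: counterscreen of TLR9-MyD88 hits on CMV-driven BLA in CHO-K1 cells; 0% = DMSO alone and 100% = clavulanate blocking BLA; higher means less blue over green ratio so more BLA blockade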
# TLR9 CHO cytotox: counter-screen for TLR9-MyD88 inhibitors: cytotoxicity in CHO cells; AID 588336; 39% of 680 active; luminescence; inhibition, % at 4.98 µM; shares compounds with TLR9-MyD88 block; in the data active = inhibition above about 11%
# The depositor's hits bear a star; u = inconclusive; x = not tested or not shown. Shown are actives, neighbours in structure and some others; about 2.4% of the full set was active somewhere.
SMILES,TLR9-MyD88 block,HSF1 inhib,HSF1 activator,TLR4 MyD88 comp,NOD2-RIPK2 inh,TLR9-MyD88 cf,BLA nonselective,TLR9 CHO cytotox
N#CC1=C(N)OC2=C(CC/C2=C\c2ccccc2Cl)C1c1ccccc1Cl (centres undefined),32*,3,9,2,11,7,7,2
COc1ccc(C(C)=O)c(Oc2ccc(S(=O)(=O)N3CCOCC3)cn2)c1,-11,x,x,x,-6,x,x,x
O=C(N/N=C\c1c(O)ccc2ccccc12)c1cncc(Br)c1,23*,-16,-21,x,11,18,15,60*
CCc1ccc(OCC(=O)N/N=C(\C)c2ccc(OC(F)F)cc2)cc1,21*,-14,7,7,-8,1,4,4
CSc1ccc(/C=N/n2c(COc3ccccc3)n[nH]c2=S)cc1,22*,1,-2,x,-2,-1,1,6
CC(C)[C@H](NC(=O)c1ccccc1)C(=O)OCC(=O)c1c(N)n(C)c(=O)n(C)c1=O,7,x,x,x,-2,x,x,x
COc1ccc(C2=CC(c3ccc(C)cc3)n3nnnc3N2)cc1 (centres undefined),26*,5,1,8,27*,5,7,-2
N#Cc1ccc(-c2ccco2)nc1SCC(=O)c1ccc(Cl)cc1,28*,6,24,30*,15,25*,25,8
CCN1C(=O)C(=O)N(CC(=O)Nc2ccccc2OC(F)F)C1=O,0,x,x,x,1,x,x,x
CN=c1scc(-c2cccs2)n1/N=C/c1ccccc1O,26*,-90*,-91,-5,6,8,6,9
O=C(OCn1ncc(Cl)c(Cl)c1=O)c1ccccc1Cl,31*,-95*,-95,16,54*,28*,23,99*
Cc1ccc(-c2cc(NC(=O)c3ccccc3)on2)cc1,24*,10,44,x,-6,2,0,-2
O=c1c2cc([N+](=O)[O-])ccc2sn1-c1ccccc1,29*,x,x,x,7,37*,0,87*
O=C(N/N=C\c1c[nH]c2ccccc12)c1ccc(O)cc1,21*,-8,-2,x,3,0,0,1
CCOC(=O)CCS(=O)(=O)c1nc(-c2ccccc2)cc(C(F)(F)F)n1,33*,u,12,24,69*,39*,13,97*
COc1ccc(S(=O)(=O)N2CCOCC2)cc1NC(=O)/C=C/c1ccccc1,0,x,x,x,2,x,x,x
COc1ccc(/C=C2/CCc3ccccc3C2=O)cc1OC,-2,9,9,-5,1,x,x,x
COCCNC(=O)C1CCCN(C(=O)c2ccc(OC)c(F)c2)CC1 (centres undefined),x,x,x,x,3,x,x,x
COc1ccccc1C1CC(=O)Nc2c1c(=O)n(C)c(=O)n2C (centres undefined),-5,-5,4,4,-10,x,x,x
Cc1nnc(NCc2cccc(Cl)c2)c2ccccc12,-2,2,7,x,-1,x,x,x
COc1ccc(S(=O)(=O)Nc2cccc3c2O[C@H](CN(C)Cc2ccncc2)[C@@H](C)CN([C@H](C)CO)C3=O)cc1,-8,x,x,x,-6,x,x,x
CCOc1cccc(/C=N/Nc2ccc(S(=O)(=O)N(CC)CC)cn2)c1O,-7,-1,0,3,-6,x,x,x
CCOC(=O)COc1ccccc1/C=C\[N+](=O)[O-],33*,-61*,-66,22,87*,47*,6,96*
O=C(OCc1ccccc1)N(CCF)c1cn(Cc2ccccc2)c(=O)n(Cc2ccccc2)c1=O,-7,x,x,x,-1,x,x,x
CCOC(=O)c1c(C)nc2sc(C(=O)Nc3ccccc3)c(N)c2c1-c1ccc(OC)cc1,31*,-7,-14,19,14,19,19,15*
SMILES,TLR9-MyD88 block,HSF1 inhib,HSF1 activator,TLR4 MyD88 comp,NOD2-RIPK2 inh,TLR9-MyD88 cf,BLA nonselective,TLR9 CHO cytotox
C=CCn1c(SCCOc2ccccc2)nnc1C(C)NC(=O)c1ccccc1 (centres undefined),-2,12,17,0,1,x,x,x
CS(=O)(=O)c1ccc(C(=O)OCC(=O)NCc2cccs2)cc1[N+](=O)[O-],22*,x,x,x,10,29*,14,78*
C/C(=N/Nc1ccc([N+](=O)[O-])cc1)c1ccc(C)cc1C,22*,18,25,18,21,19,16,0
O=C(Nc1nc2c(s1)CN(Cc1ccccc1)CC2)c1cccc(S(=O)(=O)N2CCc3ccccc32)c1,28*,4,9,19,8,5,6,-2
O=C(c1noc2c1CSc1ccccc1-2)N1CCN(c2ccc(Cl)cc2)CC1,-11,-3,-5,x,10,x,x,x
Cc1ccc(S(=O)(=O)Nc2cccc3ncccc23)s1,44*,132,108*,19,55*,20,8,101*
CCOC(=O)C1=C[C@@H](C(C)C)N(S(=O)(=O)c2ccc(C)cc2)[C@H]1c1ccccc1F,x,x,x,x,-15,x,x,x
COc1cc(C(=O)Nc2ccc(C(C)=O)cc2)c(Br)c(OC)c1OC,21*,15,-7,0,11,1,-2,5
O=C(CCn1cccn1)N1CCCC(Nc2ccc(F)c(F)c2)C1 (centres undefined),-7,x,x,x,-1,x,x,x
Cc1onc(-c2ccccc2)c1NC(=O)Nc1c(-c2ccccc2)noc1C,-10,-9,-3,-6,10,x,x,x
C/C(=N/Nc1ccc([N+](=O)[O-])cc1)c1c[nH]c2ccccc12,37*,18,27,x,7,24*,19,3
CCc1nc2ccc(C(=O)Nc3ccc4c(c3)OCC(=O)N4)cn2c1N(C)C(=O)Cc1ccccc1,x,x,x,x,-6,x,x,x
COCCNC(=O)C1(C)CCCN(C(=O)c2ccc3snnc3c2)C1 (centres undefined),x,x,x,x,-6,x,x,x
O=Nc1c(O)n(Cc2cccc(Cl)c2)c2ccccc12,26*,1,5,4,20,18,16,14*
COc1ccc(/C(N)=N/OC(=O)CCc2ccccc2)cc1OC,-2,20,28,5,-10,x,x,x
CCOC(=O)CS(=O)(=O)c1nc(-c2ccc(F)cc2)cc(C(F)(F)F)n1,42*,59,88*,7,69*,37*,14,99*
CCCCN(C=O)c1c(CC)nc2ccc(C(=O)Nc3cc(-c4ccccc4)ccc3OC)cn12,x,x,x,x,2,x,x,x
Clc1ccc(Cc2nnc(-c3ccccc3Br)o2)cc1,-20,13,11,1,3,x,x,x
COc1ccc2c(=O)c(N3C(=O)c4ccccc4C3=O)coc2c1,9,-8,-11,-4,-11,x,x,x
c1ccc2c(-c3c[nH]c4ccccc34)c3ccccc3nc2c1,-1,14,-3,4,14,x,x,x
